Source: PubChem BioAssay
GLA spleen mod: inhibits or activates alpha-galactosidase in human spleen homogenate. P06280. human spleen homogenate, 4MU-alpha-Gal fluorescence, 40 min. Potency, µM (titrated, usually from 80 µM), for the others: at the top dose activity change, negative = inhibition, hits mostly inhibitors. hit rate 0.008% among 240,000. AID 2107;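 note: potency is the fitted concentration of half-maximal effect; 0% = enzyme with vehicle and -100% = no enzyme basal signal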
Target sequence (P06280 32-429 limits assumed): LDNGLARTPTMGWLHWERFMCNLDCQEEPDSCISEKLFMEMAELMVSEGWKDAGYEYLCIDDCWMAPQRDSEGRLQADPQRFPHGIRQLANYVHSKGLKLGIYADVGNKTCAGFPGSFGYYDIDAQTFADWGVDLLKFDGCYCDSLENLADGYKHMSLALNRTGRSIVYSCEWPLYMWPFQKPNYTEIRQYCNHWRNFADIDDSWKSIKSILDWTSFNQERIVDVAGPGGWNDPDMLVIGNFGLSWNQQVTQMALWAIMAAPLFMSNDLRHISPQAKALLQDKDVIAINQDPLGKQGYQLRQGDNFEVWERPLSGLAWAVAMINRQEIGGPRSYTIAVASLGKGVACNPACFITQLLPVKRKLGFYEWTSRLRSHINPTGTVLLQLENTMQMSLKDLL
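Inhibition or activation of alpha-galactosidase in human spleen homogenate is scored by 4-MU fluorescence after 40 min at 37C, pH 5.0, with 1 mM substrate. AC50s come from concentration-response fitted to the Hill equation.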
HTT cytoprotect: protects HTT-Q103 PC12 cells, measured by ATP. PC12 HTT-Q103 induced, cytoprotection, ATP luminescence, 40 h. Potency, µM (series often up to 56.4 µM), without a hit: cytoprotection (ATP increase), hits mostly activators. hit rate 0.14% among 230,000. AID 1471; note: potency is the fitted concentration of half-maximal effect; % of control where 0% means no effect; nearly all actives have a fitted effect of over 45% in size
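ATP quantification (ATPlite) reports survival of PC12 cells in which tebufenozide, 100 nM final, switches on Htt exon 1 with 103 glutamines linked to GFP; compounds are titrated.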
ERK EGF inh: inhibitors of EGF-stimulated ERK signaling pathway. HEK293-V1b, EGF-stimulated phospho-ERK AlphaScreen. AID 1454. Potency, µM (series often up to 11.5 µM), without a hit: at the top dose activity change, negative = inhibition, actives largely listed as inhibitors. hit rate 0.41% among 130,000;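 note: potency is the fitted concentration of half-maximal effect; plate controls were stimulated vehicle wells for no effect and unstimulated vehicle basal for full effect; nearly all actives have a fitted effect of over 55% in size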
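V1b-HEK293, 1% FBS o/n; cpd 30 min 37C; EGF 25 nM final, 5 min; lyse 10 min; AlphaScreen beads 5 h RT. Normalized DMSO basal vs EGF max; Hill AC50.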
HttQ103 aggreg: mutant huntingtin aggregation inhibition. hit rate 1.1% among 220,000. AID 1688. Potency, µM (doses to about 46.1 µM), for inactives: top-dose activity change, negative = inhibition, usual class: inhibitors. PC12 HttQ103-GFP aggregates, Acumen cytometry, 40 h; note: potency is the fitted concentration of half-maximal effect; % is set by controls: 0 for no effect and ±100 for the full control effect; nearly all actives have a fitted effect of over 60% in size
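Read-out: GFP aggregate count by laser scanning cytometer (488 nm excitation, 500-530 nm emission, 1–25 µm objects >6 SD above background). Cells: PC12, inducible HTTex1-Q103-GFP, 100 nM tebufenozide; compounds titrated.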
GLA inh pH 4.5: alpha-galactosidase A (human) inhibition, pH 4.5; activity change, negative = inhibition, % at 105 µM; purified enzyme, 4-MU-alpha-Gal fluorescence, pH 4.5; 230,000 tested, under 10 active; P06280;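 note: 0% = full activity with enzyme and -100% = basal without enzyme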
Active calls of the source: *; ? = inconclusive; / = no result shown; [ ] = remark or other dose. This is a sample that favours compounds with a hit; in the whole collection about 1.2% have one here. Calls come from the whole dose curve; as a rule, active = well fitted curve in the direction sought with a large enough effect; inconclusive = small, poorly fitted or top-dose-only effect, or another doubt; inactive = no such curve, though single readings can be large; an effect the other way counts as inactive or inconclusive.

SMILES	GLA spleen mod	HTT cytoprotect	ERK EGF inh	HttQ103 aggreg	GLA inh pH 4.5
CCCNC(=O)N1N=C(c2ccc(N)cc2)c2cc3c(cc2C1C)OCO3 (centres undefined)	-13.4%	/	/	/	/
COc1ccc(C2c3c(ncn(CCCO)c3=N)Oc3ccc4ccccc4c32)cc1 (centres undefined)	-2.7%	-31.2%[10 µM]	39.8µM*	-15.6%[9.22 µM]	-12.9
CCN(CC)c1ccc(-n2c(C)c(C(C)=O)c(C(C)=O)c2C)cc1	1.5%	-8.4%[0.074 µM]	/	22.4µM*	5.3
N#C/C(=C\C1=C(N2CCOCC2)C(=C/c2cccc([N+](=O)[O-])c2)/CC1)C(=O)Nc1ccccc1F	3.4%	22.9%[10 µM]	3.55µM*	-5.2%	-10.0
Cc1ccc(S(=O)(=O)NC(=O)NC2CCCC2)cc1	/	14.1%	/	0.2%	/
Cc1sc(NC(=O)CN2CCOCC2)nc1-c1ccc2c(c1)CCN2S(=O)(=O)c1ccccc1	4.0%	-16.9%	/	7.08µM*	-22.0
C[C@@H](C(=O)Nc1ccc2ccccc2c1)[C@H]1C[C@]1(C)[C@H](N)c1ccccc1	-10.4%	/	/	/	/
Cc1cccc(NC2=C/C(=N/S(=O)(=O)c3cccs3)c3ccccc3C2=O)c1	-1.2%	/	8.1%	14.3%	3.5
CN(C)/[N+]([O-])=N/Oc1cc(ON=[N+]([O-])N2CCN(c3ncccn3)CC2)c([N+](=O)[O-])cc1[N+](=O)[O-]	-1.7%	/	/	/	/
CC1CC(C)C[N+](=C2C=C(N3CCCC3)CC(C)(C)C2)C1 (centres undefined)	1.4%	-57.9%[10 µM]	4.2%	?	9.5
Brc1ccc(C2=N[C@@H](Cc3ccccc3)CO2)cc1	-12.6%[119 µM]	-55.7%	/	/	-6.3
CCOc1ccc2nc(SC3CC(=O)N(c4ccc(OC)cc4)C3=O)sc2c1 (centres undefined)	-6.2%	-110.7%	/	?	2.5
COc1cc2c(cc1OC)Cc1cc(OC)c(OC)cc1Cc1cc(OC)c(OC)cc1C2	15.4%	-0.1%	-2.1%	/	7.4
COc1ccc(CN(C)CC(=O)Nc2ccccc2-c2ccccc2)c(OC)c1	-4.8%	10.0%[10 µM]	8.6%	20µM*	-5.8
O=[N+]([O-])c1ccc(O)c(Nc2ncnc3ccc(Br)cc23)c1	-2.5%	-157.3%	25.1µM*	31.6µM*	-4.4
COc1ccc(N2C(=O)CC(Sc3nc4ccccc4s3)C2=O)cc1 (centres undefined)	4.7%	-136.9%	-0.5%	31.6µM*	-3.1
CCCCNC(=O)[C@@H]1Cc2ccccc2N1C(=O)[C@H](N)CC	-5.5%	3.2%	2.9%	/	5.2
COC(=O)c1c(NC(=O)c2cccnc2)sc(C(=O)N(C)C)c1C	-16.2%	1.26µM*	7.7%	2.0%	-1.4
O=C(c1csnn1)N1CCC[C@@]2(CCN(C(c3ccccc3)c3ccccc3)C2)C1	0.9%	-91.9%	5.6%	/	/
N#CC(c1cccc(Cl)c1)c1ccc2c(C(F)(F)F)cc(C(F)(F)F)nc2n1 (centres undefined)	0.6%	-98.0%	/	0.891µM*	-0.7
O=C(CNC(=O)c1cccc(F)c1)N/N=C/c1cc(Br)ccc1OC(=O)/C=C/c1ccco1	-7.9%	/	-3.4%	8.91µM*	-6.5
CC1CCN(S(=O)(=O)c2cccc(C(=O)N(Cc3ccccc3)c3ccccn3)c2)CC1	-5.1%	-16.7%	2.0%	11.2µM*	1.3
Cc1ccccc1CCN(C(=O)CN1C(=O)c2ccccc2S1(=O)=O)C(C(=O)NCC1CCCO1)c1ccncc1 (centres undefined)	5.8%	22.3%[10 µM]	4.0%	15.8µM*	2.6
CCCn1nnnc1SCC(=O)NCc1ccc2c(c1)OCO2	9.7%	-7.9%[10 µM]	/	0.0158µM*	1.6
c1ccc(-c2[nH]ncc2-c2ccnc3ccccc23)nc1	-5.4%	/	/	/	/
SMILES	GLA spleen mod	HTT cytoprotect	ERK EGF inh	HttQ103 aggreg	GLA inh pH 4.5
CC(=O)OC1CCC2(C)C3CCC4(C)C(CC5CCCCC54C(C)=O)C3CC(=O)[C@@]2(O)C1 (some centres undefined)	6.3%	-15.7%[1.9 µM]	2.0%	/	2.7
Cc1cccc2c(C(=O)N3CCN(C(=O)c4ccco4)CC3)cc(-c3cccc(Br)c3)nc12	6.1%	28.7%[10 µM]	?	8.91µM*	-0.3
Nc1c(S(=O)(=O)c2cccs2)c2nc3ccccc3nc2n1CC1CCCO1 (centres undefined)	?	/	/	0.0022µM*	?
Brc1ccc(C2=CC(c3cccs3)n3ncnc3N2)cc1 (centres undefined)	10.9%	-53.7%	/	?	15.2
Nc1ccccc1Oc1ccccc1	-3.5%	/	/	/	/
Cc1nc(SC(C(N)=O)c2ccccc2)c(C#N)c(C)c1C (centres undefined)	2.2%	-1.3%[10 µM]	3.7%[57.5 µM]	-5.9%[9.22 µM]	0.7
O=[N+]([O-])c1ccc(Oc2cccc(Br)c2)c2ccncc12	5.4%	19.5%	/	-1.8%	5.5
COc1ccc(C(=O)/C=C/Nc2ccc([N+](=O)[O-])cc2)cc1	4.6%	/	0.5%	17.7%	-14.0
Cc1cc(C)n(-c2nc3nonc3nc2-n2nc(C)cc2C)n1	1.9%	-7.7%[10 µM]	/	0.4%	-2.0
C=CCN1CCc2c(cc(O)c(O)c2Br)[C@H](c2ccccc2)C1	/	-10.7%[1.9 µM]	/	/	/
CCOc1cc(/C=C/c2cc(C(=O)O)c3ccccc3n2)ccc1OC	-5.0%	-37.7%[10 µM]	3.6%	18.9%	-4.9
COc1ccc(C(=O)Cn2nnc(-c3ccccc3NC(=O)C3CCCCC3)n2)cc1	10.0%	-20.4%	/	12.6µM*	-5.9
COc1cc(OC)cc(C(=O)NNC(=O)c2ccccn2)c1	2.4%	-1.4%[10 µM]	1.9%	11.2µM*	-2.1
COc1ccccc1-c1cc(-c2ccccc2)nc(SC(C(N)=O)c2ccccc2)c1C#N (centres undefined)	-17.8%	-5.5%	/	11.2µM*	3.0
CCCC[C@H](O)c1ccccc1	/	-2.6%	/	0.7%	/
CCOC(=O)c1ccc(-c2c(C(=O)OCC)oc3cc(O)c(CC)cc3c2=O)o1	3.1%	-29.0%[0.074 µM]	/	5.62µM*	-6.3
CCOC(=O)C1=C(c2cccc(Oc3ccccc3)c2)NC(=S)NC1C (centres undefined)	-5.3%	-8.9%	/	11.2µM*	-13.6
COc1cccc(CNc2nc(-c3cccnc3)nc3ccccc23)c1	-3.6%	-3.2%	3.6%	-5.2%	-5.7
CC(C)=CCCC1(C)C=Cc2c(c(C)cc3c2[nH]c2ccccc23)O1 (centres undefined)	3.7%	-98.5%	0.1%	/	-1.1
Cc1ccc2nc(NC(=O)CN3CCOCC3)sc2c1	-22.8%	-23.3%	/	3.16µM*	-3.8
COc1ccc(CCNS(=O)(=O)c2ccccc2)cc1OC	-0.3%	-2.7%	/	3.55µM*	-7.5
COc1ccc(CCNC(=O)c2cc(-c3ccco3)on2)cc1OC	-11.5%	?	-8.2%	?	0.4
Cc1ccc(NC(=O)c2cccs2)cc1S(=O)(=O)Nc1cccc(Cl)c1	2.0%	3.7%[1.9 µM]	20µM*	-0.8%	-8.0
CC(=O)N(C)C1=C(N2CCOCC2)C(=O)c2ccccc2C1=O	24.9%	-122.4%	/	25.1µM*	2.2
